The results in this text go back to PubChem BioAssay.

Broadly, the inhibition is the relative decrease from the control value, in per cent.

The nature of assay [1]: circadian clock period modulators, cell-based, LOPAC library, luminescence reporter (AID 2774).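 Further: values are relative to mean of DMSO wells on each plate.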 The conditions noted are these: circadian reporter cells, at 7 µM, actives lie on both sides.
For assay [2], the system named is Hepatitis C virus NS3 helicase. The assay can be described thus: HCV NS3 helicase inhibitors, primary screen, biochemical, fluorescence polarization, LOPAC1280 library (AID 687035; in the data active means inhibition above about 37%). The conditions noted are these: Purified HCV NS3 helicase, Cy5-dT15 ssDNA binding fluorescence polarization; stronger effect = higher value; concentration not given here.
Assay [3] in a line: Cy5 fluorescence quenching or enhancement artefacts, artefact control for HCV NS3 helicase inhibitor project, biochemical, LOPAC1280 (AID 687037). The conditions noted are these: Cy5-DNA-NS3h complex fluorescence interference counterscreen. (In general: Counterscreens check selectivity or assay interference.)
Assay [4] in a line: sensitizers of A549 cells to miR-34 induction, primary screen, imaging, A549 dox-inducible miR-34, nuclei and caspase counts (AID 1347080;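 active means compounds whose cell count with miR-34 switched on is under 0.7 times the count with it off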). The conditions noted are these: A549 miR-34 inducible, Hoechst nuclei count, 48 h.
Assay [5] is described as follows: phospholipid biosynthesis inhibitors in animal cells, primary screen, cell-based, LOPAC library, screen 4 (AID 1347384). The note with it: phospholipid biosynthesis inhibition screen, at 10 µM.
Assay [6] in a line: viability rescue of complex I mutant cybrids, primary screen, cell-based, galactose medium, ATP luminescence (AID 1645843;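 active means z-score of at least 1.8 in each of two replicates, scored against plate mean and spread of sample wells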;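 further: positive z means more ATP and so rescue of galactose-driven cybrid death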). The note with it: complex I mutant cybrid cells, 72 h, stronger effect = higher value.
[7] abbreviates: stronger effect = lower value, cell number ratio, induced over uninduced.
[8] abbreviates: measured here: relative caspase fold change +Dox/-Dox.
Where [9] appears, read: measured here: total cells with miR-34 induction, stronger effect = lower value.
[10] abbreviates: measured here: total cells without miR-34 induction.

SMILES strings stand for the structures. Activity calls are given as the source filed them. Unless noted, how the calls were made is not given here.

On to `N[C@H](CO)C(=O)O`, for which the period change in assay [1] was -0.02 h (inactive). Besides, the inhibition in assay [2] is -3% (inactive). The fluorescence ratio (interference) in assay [3] is 1 (inactive). Moreover, the fold change in assay [4] (setting [7]) was 0.97 (inactive); in assay [4] (setting [8]), 2.63. In addition, the results for the cell count in assay [4] (setting [9]) and in assay [4] (setting [10]) were 10300 and 10600, respectively. Moreover, the outcome in assay [5] was inactive. For the same molecule, the z-score in assay [6] is 0.31 (inactive).
`CC(=O)SC1CC2=CC(=O)CC[C@]2(C)C2CC[C@@]3(C)C(CC[C@@]34CCC(=O)O4)C12` (some centres undefined): the period change in assay [1] is 0.045 h (inactive). Also, in assay [2], the inhibition was -4% (inactive). Also, the fluorescence ratio (interference) in assay [3] is 1 (inactive). Also, the fold change was 1.07 (inactive) in assay [4] (setting [7]) and 1.82 in assay [4] (setting [8]). Moreover, the values for the cell count in assay [4] (setting [9]) and in assay [4] (setting [10]) were 7810 and 7280, respectively. In addition, the outcome in assay [5] was inactive. Moreover, in assay [6], the z-score was 1.24 (inactive).
In the case of `Nc1ccc(N2C(=O)c3ccccc3C2=O)c(Cl)c1`, the period change in assay [1] was 0.15 h (inactive). In assay [2], the inhibition was 0% (inactive). For the same molecule, the fluorescence ratio (interference) in assay [3] is 1 (inactive). The figures for the fold change in assay [4] (setting [7]) and in assay [4] (setting [8]) were 0.973 (inactive) and 1.66, respectively. Also, the cell count in assay [4] (setting [9]) worked out at 10200; in assay [4] (setting [10]) it was 10500. Besides, the result in assay [5] was inactive. Moreover, in assay [6], the z-score was 0.45 (inactive).
As for `CNC(=O)[C@H]1O[C@@H](n2cnc3c(NCc4ccc(N)cc4)ncnc32)C(O)[C@H]1O` (some centres undefined), the period change in assay [1] is -0.095 h (inactive). Further, the inhibition in assay [2] was -2% (inactive). Further, the fluorescence ratio (interference) in assay [3] is 1 (inactive). Also, the fold change in assay [4] (setting [7]) was 1 (inactive); in assay [4] (setting [8]), 1.7. For the same molecule, the cell count was 9670 in assay [4] (setting [9]) and 9680 in assay [4] (setting [10]). The call in assay [5] was inactive. Moreover, in assay [6], the z-score is 0.09 (inactive).
Regarding `Nc1ncnc2c1nc(Sc1ccc(Cl)cc1)n2C1OC2COP(=O)(O)O[C@@H]2[C@@H]1O` (some centres undefined), in assay [1], the period change is -0.015 h (inactive). Also, in assay [2], the inhibition is -8% (inactive). The fluorescence ratio (interference) in assay [3] is 0.9 (inactive). Moreover, the fold change in assay [4] (setting [7]) is 1.01 (inactive); in assay [4] (setting [8]), 1.25. The cell count in assay [4] (setting [9]) and in assay [4] (setting [10]) was 10500 throughout. Also, the molecule was called inactive in assay [5]. Moreover, the z-score in assay [6] is 1.15 (inactive).
Regarding `CC[C@@H](C)[C@H]1O[C@]2(CC[C@@H]1C)C[C@@H]1C[C@@H](C/C=C(\C)[C@@H](O[C@H]3C[C@H](OC)[C@@H](O[C@H]4C[C@H](OC)[C@@H](O)[C@H](C)O4)[C@H](C)O3)[C@@H](C)/C=C/C=C3\CO[C@@H]4[C@H](O)C(C)=C[C@@H](C(=O)O1)[C@]34O)O2`, the period change in assay [1] is 0.095 h (inactive). Moreover, the inhibition in assay [2] is -2% (inactive). In addition, the fluorescence ratio (interference) in assay [3] was 1 (inactive). The fold change is 0.888 (inactive) in assay [4] (setting [7]) and 0.534 in assay [4] (setting [8]). In addition, the cell count worked out at 1760 in assay [4] (setting [9]) and 1980 in assay [4] (setting [10]). In addition, in assay [5], the molecule was called inactive. The z-score in assay [6] was -1.29 (inactive).
For the molecule `C#CCn1c(=O)c2c(ncn2C)n(C)c1=O`, in assay [1], the period change is -0.07 h (inactive). Moreover, the inhibition in assay [2] is -1% (inactive). In assay [3], the fluorescence ratio (interference) is 1 (inactive). Further, the results for the fold change in assay [4] (setting [7]) and in assay [4] (setting [8]) were 0.971 (inactive) and 0.997, respectively. The values for the cell count in assay [4] (setting [9]) and in assay [4] (setting [10]) were 10100 and 10400, respectively. In assay [5], the result was inactive. Moreover, the z-score in assay [6] was 0.15 (inactive).
For `N[C@@H](Cc1cnc[nH]1)C(=O)O`, the period change in assay [1] was 0.03 h (inactive). Moreover, in assay [2], the inhibition was 0% (inactive). The fluorescence ratio (interference) in assay [3] was 1.1 (inactive). Further, the fold change is 0.99 (inactive) in assay [4] (setting [7]) and 1.08 in assay [4] (setting [8]). The cell count in assay [4] (setting [9]) came out at 9970; in assay [4] (setting [10]), 10100. For the same molecule, in assay [5], the molecule was called inactive. Also, the z-score in assay [6] was 0.865 (inactive).
`CC(N)(C(=O)O)c1ccc(C(=O)O)cc1` (centres undefined): the period change in assay [1] was -0.11 h (inactive). In addition, the inhibition in assay [2] is -2% (inactive). Further, the fluorescence ratio (interference) in assay [3] is 1 (inactive). Also, the fold change in assay [4] (setting [7]) was 1.05 (inactive); in assay [4] (setting [8]), 1.27. Besides, the cell count in assay [4] (setting [9]) stood at 11100; in assay [4] (setting [10]) it was 10600. The molecule was classed as inactive in assay [5]. Further, the z-score in assay [6] is 0.615 (inactive).
As for `c1ccc(CN2CCC3(CCCc4ccccc43)CC2)cc1`, the period change in assay [1] is 0 h (inactive). Moreover, the inhibition in assay [2] was -3% (inactive). Also, in assay [3], the fluorescence ratio (interference) was 1 (inactive). For the same molecule, the figures for the fold change in assay [4] (setting [7]) and in assay [4] (setting [8]) were 1.19 (inactive) and 0.602, respectively. For the same molecule, the cell count in assay [4] (setting [9]) was 7360; in assay [4] (setting [10]), 6160. The outcome in assay [5] was inactive. For the same molecule, the z-score in assay [6] is -1.27 (inactive).
Regarding `[Li+]`, the period change in assay [1] is -0.09 h (inactive). Moreover, the inhibition in assay [2] was -1% (inactive). Besides, in assay [3], the fluorescence ratio (interference) is 1 (inactive). Further, the fold change in assay [4] (setting [7]) is 0.887 (inactive); in assay [4] (setting [8]), 0.586. For the same molecule, the values for the cell count in assay [4] (setting [9]) and in assay [4] (setting [10]) were 9680 and 10900, respectively. In addition, in assay [5], the call was inactive. The z-score in assay [6] is -0.05 (inactive).
